Assay results reported in PubChem BioAssay (NCI).
This is part of a sample that, as a whole, favours compounds with a hit. Of some 79,000 tested, about 15% had one in any assay. Values without a mark were called inactive. Calls of active or inactive are those of the source. Cut-off read from the data, not from the text of the source: active = growth inhibition above about 70%; inactive = the rest.

Legend:
[1] = NCI Yeast Anticancer Drug Screen. Data for the rad50 strain (AID 155);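 note: 0% = growth of vehicle-only cultures of the same strain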; settings: S. cerevisiae rad50 strain growth inhibition, stronger effect = higher value
Summary of the method: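 Growth of the mutant yeast was measured after compound exposure and referenced to vehicle-treated cultures.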

[2] = NCI Yeast Anticancer Drug Screen. Data for the mec2-1 strain (AID 157); settings: S. cerevisiae mec2-1 strain, stronger effect = higher value
Summary of the method: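 mec2-1 yeast strain, carrying an alteration in DNA damage repair or cell cycle control, was exposed to compounds; growth inhibition was measured relative to vehicle-treated controls.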

[3] = NCI Yeast Anticancer Drug Screen. Data for the sgs1 mgt1 strain (AID 161);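 note: 0% = growth of cultures given vehicle only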; settings: S. cerevisiae sgs1 mgt1 strain, stronger effect = higher value
Summary of the method: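 Growth of a repair-deficient yeast mutant was monitored after compound treatment and expressed as inhibition relative to vehicle-treated cultures.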

[4] = NCI Yeast Anticancer Drug Screen. Data for the cln2 rad14 strain (AID 165);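 note: 0% = growth equal to vehicle treated cultures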; settings: S. cerevisiae cln2 rad14 strain, stronger effect = higher value
Summary of the method: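 Yeast carrying cln2 and rad14 alterations (cell cycle control and DNA damage repair) were exposed to compounds. Growth inhibition was measured against vehicle-treated controls.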

[5] = NCI Yeast Anticancer Drug Screen. Data for the bub3 strain (AID 167); settings: S. cerevisiae bub3 mutant strain, stronger effect = higher value
Summary of the method: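 Whole-cell yeast assay. The mutant strain was incubated with compounds, and growth inhibition was determined by comparison with vehicle-treated cells.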

[6] = NCI Yeast Anticancer Drug Screen. Data for the mlh1 rad18 strain (AID 175); settings: S. cerevisiae mlh1 rad18 strain growth inhibition, stronger effect = higher value
Summary of the method: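 Growth inhibition of the yeast strain was measured after compound exposure and expressed relative to vehicle-treated controls. The strain carries defined defects in DNA damage repair.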

[7] = at 5.0 µM (retest, dose inferred, filed as 0.5)
[8] = at 50.0 µM (retest, dose inferred, filed as 5.0)

| SMILES | growth inhibition [1, 7] | growth inhibition [1, 8] | growth inhibition ([1]; at 50.0 µM) | growth inhibition [2, 7] | growth inhibition [2, 8] | growth inhibition ([2]; at 50.0 µM) | growth inhibition [3, 7] | growth inhibition [3, 8] | growth inhibition ([3]; at 50.0 µM) | growth inhibition [4, 7] | growth inhibition [4, 8] | growth inhibition ([4]; at 50.0 µM) | growth inhibition [5, 7] | growth inhibition [5, 8] | growth inhibition ([5]; at 50.0 µM) | growth inhibition [6, 7] | growth inhibition [6, 8] | growth inhibition ([6]; at 50.0 µM) |
| --- | --- | --- | --- | --- | --- | --- | --- | --- | --- | --- | --- | --- | --- | --- | --- | --- | --- | --- |
| CCC1CCCCN1C(=S)N/N=C(\C)c1ccccn1 (stereo not given) | 29% | 98% (active) | 90.5% (active) | 19% | 99% (active) | 94.1% (active) | 28% | 99% (active) | 89.8% (active) | 21% | 99% (active) | 91.7% (active) | 21% | 99% (active) | 90% (active) | 23% | 98% (active) | 90.5% (active) |
| CCC(C)C(N)C(=O)NC(CC(N)=O)C(=O)NC(CC(C)C)C(=O)NC(CCCCN)C(=O)NC(C)C(=O)NC(CC(C)C)C(=O)NC(C)C(=O)NC(C)C(=O)NC(CC(C)C)C(=O)NC(C)C(=O)NC(CCCCN)C(=O)NC(CCCCN)C(=O)NC(C(=O)NC(CC(C)C)C(N)=O)C(C)CC (stereo not given) | -2% | 99% (active) | 93.3% (active) | 6% | 100% (active) | 94.2% (active) | -3% | 99% (active) | 93.8% (active) | 4% | 98% (active) | 92% (active) | -6% | 99% (active) | 93.6% (active) | 0% | 99% (active) | 92.8% (active) |
| CC(C)=CCCC(C)C1=C(O)C(=O)C(C)=CC1=O (stereo not given) | 25% | 97% (active) | 88.8% (active) | 19% | 98% (active) | 93.3% (active) | 15% | 99% (active) | 90.8% (active) | 24% | 86% (active) | 70% | 19% | 99% (active) | 90.6% (active) | 25% | 98% (active) | 87% (active) |
| CN(C)CC(C)(CN(C)C)C(=O)/C=C/c1c(Cl)cccc1Cl | 5% | 84% (active) | 85% (active) | -2% | 73% (active) | 93.7% (active) | 1% | 93% (active) | 77.4% (active) | 3% | 56% | 18.9% | 4% | 87% (active) | 81% (active) | 7% | 93% (active) | 91.5% (active) |
| CN(C)c1ccc(C(=C2C=CC(=[N+](C)C)C=C2)c2ccc(N(C)C)cc2)cc1 | 99% (active) | 90% (active) | 94.9% (active) | 99% (active) | 95% (active) | 95% (active) | 99% (active) | 95% (active) | 94.8% (active) | 99% (active) | 93% (active) | 87.2% (active) | 99% (active) | 91% (active) | 94.8% (active) | 99% (active) | 90% (active) | 91.2% (active) |
| Cc1cc(=O)oc2cc(O)cc(O)c12 | 0% | -1% | 16.5% | -4% | -2% | -8.95% | -11% | -4% | -8.8% | 0% | -11% | -18.6% | -3% | 6% | -14.7% | -5% | 1% | 6.8% |
| OC(c1cc(C23CC4CC(CC(C4)C2)C3)nc2c(Cl)cc(Cl)cc12)C1CCCCN1 (stereo not given) | 99% (active) | 98% (active) | 98.7% (active) | 99% (active) | 99% (active) | 98.8% (active) | 99% (active) | 99% (active) | 68.9% | 99% (active) | 98% (active) | 99.1% (active) | 99% (active) | 98% (active) | 98.5% (active) | 99% (active) | 98% (active) | 98.8% (active) |
| S=C1NC2=C(COc3ccccc32)C(c2ccc(Cl)cc2)N1 (stereo not given) | 59% | 97% (active) | 89.6% (active) | 70% (active) | 98% (active) | 92.5% (active) | 85% (active) | 98% (active) | 92.5% (active) | 69% | 97% (active) | 90.5% (active) | 92% (active) | 98% (active) | 90.8% (active) | 86% (active) | 97% (active) | 83.1% (active) |
| O/N=C1\c2ccccc2-c2ccc(F)cc21 | 20% | 90% (active) | 95% (active) | 7% | 73% (active) | 84.2% (active) | 13% | 87% (active) | 91.6% (active) | 5% | 71% (active) | 63% | 1% | 77% (active) | 91.1% (active) | 13% | 78% (active) | 93.8% (active) |
| CN(C)CCSC1=Nc2ccc(Cl)cc2C(c2ccccc2Cl)N(C)C1 (stereo not given) | 8% | 80% (active) | 96.7% (active) | 3% | 47% | 95.7% (active) | 3% | 78% (active) | 88.3% (active) | 4% | 27% | 80.2% (active) | 0% | 82% (active) | 97% (active) | 10% | 84% (active) | 95.8% (active) |
| CC1(O)CCCCCC1 | -13% | 74% (active) | 85% (active) | -29% | 58% | 69.7% | -7% | 54% | 88.2% (active) | 28% | 68% | 77.7% (active) | 3% | 74% (active) | 84.2% (active) | 16% | 91% (active) | 71.1% (active) |
| Cn1c(-c2ccccc2)c(/C=C/C2=[N+](C)c3ccccc3C2(C)C)c2ccccc21 | 88% (active) | 99% (active) | 99.6% (active) | 72% (active) | 99% (active) | 99.6% (active) | 96% (active) | 56% | 99.6% (active) | 59% | 98% (active) | 99% (active) | 93% (active) | 100% (active) | 99.5% (active) | 89% (active) | 99% (active) | 99% (active) |
| CCc1cnc2ccccc2c1/C=C/c1ccc(N(C)C)cc1 | -13% | 96% (active) | 98.4% (active) | 9% | 96% (active) | 97.3% (active) | 4% | 96% (active) | 92.3% (active) | -36% | 94% (active) | 93.1% (active) | 21% | 97% (active) | 96.8% (active) | -8% | 94% (active) | 94.7% (active) |
| COc1cc2c(c(OC)c1OC)-c1ccc(NCc3ccccc3)c(=O)cc1[C@@H](NC(C)=O)CC2 | 17% | 96% (active) | 49% | 9% | 89% (active) | 80.8% (active) | 16% | 98% (active) | 68.3% | 18% | 98% (active) | 73.7% (active) | 14% | 88% (active) | 68.3% | 16% | 97% (active) | -53.5% |
| NC(=S)N/N=C\c1nccc2c(N)cccc12 | 6% | 87% (active) | 61.4% | 35% | 89% (active) | 76.7% (active) | 9% | 81% (active) | 74% (active) | -12% | 81% (active) | 36.4% | 0% | 85% (active) | 74.8% (active) | 10% | 85% (active) | 67.5% |
| O=C1/C(=C/c2ccccn2)CCc2ccccc21 | 30% | 94% (active) | 84.7% (active) | 17% | 95% (active) | 89.5% (active) | 11% | 85% (active) | 83.4% (active) | 32% | 92% (active) | 46.2% | -8% | 98% (active) | 89.4% (active) | -15% | 97% (active) | 84.2% (active) |
| NNc1cccc([N+](=O)[O-])c1 | 12% | 68% | 76.8% (active) | 0% | 71% (active) | 84.2% (active) | 10% | 50% | 57.2% | 24% | 67% | 72.6% (active) | -6% | 94% (active) | 81.8% (active) | 11% | 94% (active) | 78% (active) |
| C/C=C/c1cc2c(c(=O)o1)C(=O)[C@@H](O)[C@H](C)O2 | 8% | 17% | 23.5% | 11% | 21% | 2% | 15% | 30% | 34.5% | 8% | 11% | -1.15% | 14% | 28% | 18.9% | 8% | 26% | 60.3% |
| CC(=O)C1Cc2ccccc2C1=O (stereo not given) | 4% | 83% (active) | -9.4% | 3% | 44% | 42.2% | 0% | 91% (active) | 41.1% | 1% | 50% | -13.1% | 3% | 93% (active) | 9% | 4% | 90% (active) | 71.8% (active) |
| CC(C)(C)N/N=C(/Cc1nc2c3c(ccc2[nH]c1=O)C(=O)c1ccccc1C3=O)C(=O)NC1=C(Cl)C(=O)c2ccccc2C1=O | 27% | 91% (active) | 82.8% (active) | 0% | 62% | 46.6% | 27% | 77% (active) | 67.8% | -24% | 39% | 21.7% | 13% | 83% (active) | 67.1% | 21% | 79% (active) | 42.4% |
